BAZ2B inh = qHTS Assay for Inhibitors of BAZ2B | Bromodomain adjacent to zinc finger domain protein 2B (Homo sapiens), Q9UIF8 | AlphaScreen BAZ2B-H3K14Ac peptide displacement | Potency, µM (series often up to 114 µM), usual class: inhibitors | hit rate 4.4% among 360,000; further: nearly all actives have a fitted effect of over 60% in size
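Multi-concentration screen (max 110 uM) measuring displacement of acetylated histone H3 peptide from BAZ2B by AlphaScreen, using 50 nM protein, 50 nM peptide and 10 ug/mL streptavidin donor plus Ni-chelate acceptor beads.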
L3MBTL1 block = qHTS Assay for the Inhibitors of L3MBTL1; hit rate 0.66% among 230,000; AlphaScreen L3MBTL1–H3K9me1 peptide binding; Lethal(3)malignant brain tumor-like protein 1 (Homo sapiens), Q9Y468; Potency, µM (doses to about 57.1 µM), hits mostly inhibitors; further: nearly all actives have a fitted effect of over 60% in size
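L3MBTL1 50 nM + b-AHA-H3(1-15)K9me1 75 nM, 30 min RT; compound added, 30 min RT; streptavidin donor/Ni-chelate acceptor beads 10 ug/mL each final, 30 min RT dark; AlphaScreen read.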
JMJD2A Tudor inh = qHTS Assay for Inhibitors of JMJD2A-Tudor Domain. Lysine-specific demethylase 4A (Homo sapiens), O75164. AlphaScreen JMJD2A-Tudor / H3K4me3 peptide binding. Potency, µM (highest dose often 114 µM), hits mostly inhibitors. hit rate 4.4% among 390,000. AID 504339, 2011; further: nearly all actives have a fitted effect of over 50% in size
G9a block = qHTS Assay for Inhibitors of Histone Lysine Methyltransferase G9a | Histone-lysine N-methyltransferase EHMT2 (Homo sapiens), Q96KQ7 | hit rate 8.8% among 350,000 | Potency, µM (titrated, usually from 102 µM), usual class: inhibitors | G9a H3K9 monomethylation, AlphaScreen, 2 h; further: nearly all actives have a fitted effect of over 75% in size
Target sequence (Q96KQ7 913-1193 limits assumed): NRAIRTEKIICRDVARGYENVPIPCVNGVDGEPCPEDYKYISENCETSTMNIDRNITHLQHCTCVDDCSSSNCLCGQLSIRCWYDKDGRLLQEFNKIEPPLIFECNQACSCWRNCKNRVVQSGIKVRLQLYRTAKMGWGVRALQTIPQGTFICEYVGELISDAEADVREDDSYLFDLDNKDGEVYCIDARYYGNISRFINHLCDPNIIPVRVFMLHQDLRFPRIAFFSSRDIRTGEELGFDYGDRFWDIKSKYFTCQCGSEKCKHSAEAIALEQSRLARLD
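G9a (20 nM) was preincubated 15 min with compound, then reacted 2 h at room temperature with 500 nM biotin-H3K9 peptide and 20 µM SAM. Monomethyl-H3K9 detected by AlphaScreen using anti-H3K9me1 antibody.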
HP1b binding inh = HTS for Inhibitors of HP1-beta Chromodomain Interactions with Methylated Histone Tails. Chromobox protein homolog 1 (Homo sapiens), P83916. AlphaScreen HP1-beta / biotin-H3K9me3 peptide binding. Potency, µM (top dose mostly 114 µM), hits mostly inhibitors. hit rate 0.56% among 390,000; further: nearly all actives have a fitted effect of over 70% in size
Target sequence (P83916 whole entry, looked up): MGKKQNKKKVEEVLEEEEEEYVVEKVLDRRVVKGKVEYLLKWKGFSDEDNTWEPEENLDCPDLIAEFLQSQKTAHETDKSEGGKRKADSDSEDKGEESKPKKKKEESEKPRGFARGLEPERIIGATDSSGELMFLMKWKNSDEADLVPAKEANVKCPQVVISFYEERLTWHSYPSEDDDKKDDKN
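AlphaScreen: HP1-beta (50 nM) preformed 30 min with biotin-H3(1-18)K9me3 peptide (50 nM) in PBS pH 7.4, 0.01% Tween-20. Compound added for 30 min at RT, then streptavidin donor/nickel chelate acceptor beads (10 ug/mL) for 30 min.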
Hits are given with their value; – = inactive; ? = inconclusive; · = no result shown; ! = not active in a repeat; [ ] = remark or other dose. Shown are actives, neighbours in structure and some others; about 11% of the full set was active somewhere. The call rests on the fitted dose curve; in most records, active means well fitted inhibition curve with a large enough effect; inconclusive means small, poorly fitted or top-dose-only effect; inactive means no such curve, though single readings can be large or run the other way.

SMILES | BAZ2B inh | L3MBTL1 block | JMJD2A Tudor inh | G9a block | HP1b binding inh
CCN(CC)CCN(C(=O)CCOc1ccccc1)c1nc2c(F)cc(F)cc2s1 | · | · | – | ? | –
O=C(O)CN1C(=O)/C(=C2\SC(=S)N(C(Cc3ccccc3)C(=O)O)C2=O)c2ccccc21 (centres undefined) | 56µM | – | – | 50µM | –
Cc1cc(C)cc(NC(=O)N2CCC(CN3CCCCCC3)CC2)c1 | – | · | – | ? | –
O=C(Nc1ccc2c(c1)N(C1CCCC1)C(=O)c1ccccc1S2)c1ccc(F)cc1 | – | · | – | – | –
CCc1cccc2sc(N3CCN(C(=O)C4CC4)CC3)nc12 | – | · | – | – | –
Cc1cccc(C)c1NC(=O)CSc1nccn1C | – | · | – | – | –
CCC1(c2ccccc2)NC(=O)N(CC(=O)Nc2ccc(S(=O)(=O)NC3=NCCCCC3)cc2)C1=O (centres undefined) | – | – | – | 50µM | –
CCCCCCCC/C=C\CCCCCCCC(=O)NCCc1ccc(O)c(O)c1 | – | – | 35µM | ? | –
COc1cccc(CNC(=O)CCc2c(C)c3ccc(O)c(C)c3oc2=O)c1 | – | · | – | – | –
Cc1ccc(CNS(=O)(=O)c2ccc3[nH]c4c(c3c2)CCCCC4)cc1 | – | · | – | – | –
Fc1ccc(CNc2ccc(N3CCN(Cc4ccccc4)CC3)cc2)cc1 | 10µM | 22µM | 20µM | 13µM | 22µM
O=c1c2ccccc2nc(-c2ccc(Cl)cc2)n1CCCCOc1ccc(F)cc1 | – | · | – | – | –
CCc1nn(CC(=O)N2CCC(C)CC2)c(=O)c2cc3occc3n12 | – | · | – | – | –
COc1ccc(Cl)cc1NC(=O)C1CCN(S(=O)(=O)c2ccc3c(c2)CCCN3C(=O)C2CCC2)CC1 | – | · | – | – | –
S=c1[nH]nc(-c2ccco2)n1/N=C/C(Cl)=C/c1ccccc1 | ? | – | ? | 4.5µM | ?
Cc1nc2c(C(=O)NCc3ccc(F)cc3)c[nH]n2c(=O)c1Cl | – | – | – | 50.1µM | –
COc1ccc2ccccc2c1CNC(=O)CC1C(=O)NCCN1CC(C)C (centres undefined) | – | – | – | 44.7µM | –
CC(OC(=O)c1cccc(S(=O)(=O)N2CCCC2)c1)C(=O)c1ccccc1 (centres undefined) | – | · | – | · | –
N#Cc1c(Nc2ccccc2)s[nH]c1=O | – | · | – | 13µM | –
COc1cc(OC)cc(Oc2ccc(S(=O)(=O)N3CCCCC3)cc2[N+](=O)[O-])c1 | – | · | ? | 79µM | –
CCOc1ccc(N2CC(C(=O)NCCc3ccc(S(N)(=O)=O)cc3)CC2=O)cc1 (centres undefined) | – | · | – | 25.1µM | –
Cc1cc2ccccn2c1C(=O)c1ccc(Cl)c([N+](=O)[O-])c1 | 11.2µM | – | ? | – | ?
COc1ccccc1NC(=O)C1=C(C)Nc2nc(CCCO)nn2C1c1cccnc1 (centres undefined) | – | – | – | 50µM | –
CN(C)c1ccc(C(CNC(=O)c2ccccc2F)N2CCc3ccccc32)cc1 (centres undefined) | 16µM | · | 10µM | ? | ?
Cc1ccc(NCc2cccn2-c2nnc(N3CCC(C(=O)NCCc4ccc(Cl)cc4)CC3)s2)cc1 | – | · | – | – | –
SMILES | BAZ2B inh | L3MBTL1 block | JMJD2A Tudor inh | G9a block | HP1b binding inh
CCOc1ccc(C(=O)N2CC(=O)Nc3ccc(C)cc3C2c2ccc(F)cc2)cc1OCC (centres undefined) | – | · | – | – | –
COC(=O)c1ccccc1NC(=O)Cn1c(=O)n(CCCC(=O)NCc2ccccc2Cl)c(=O)c2ccccc21 | – | · | – | – | –
CCN(CC)CCn1c(SCC(=O)Nc2ccc(F)cc2)nc2c(sc3ccccc32)c1=O | – | – | · | 35.5µM | ·
CCOC(=O)c1cnc2nc(C)nn2c1N | – | – | – | 28.2µM | –
CCCCC[C@H](CC(=O)NO)C(=O)N[C@H](C(=O)N1CCC[C@H]1CO)C(C)C | · | · | · | 9.47µM! | ·
CCN1CCN(C(=O)N(CC(=O)Nc2ccc(C(N)=O)cc2)S(=O)(=O)c2ccc(C)cc2)CC1 | – | – | – | – | –
CCN(CC)CCNC(=O)c1ccc(NC(=O)c2cc(-c3ccco3)nc3ccccc23)cc1 | 32µM | · | ? | 32µM | –
CC1=CC(=O)C(C(C)C)=C/C1=N/OS(=O)(=O)c1ccccc1 | 14.1µM | – | 44.7µM | · | ?
O=[N+]([O-])c1cccc(/C=N/N2CCN(Cc3ccccc3)CC2)c1 | 25µM | · | ? | ? | –
CCOC(=O)CC1C(=O)NCCN1C(=O)c1cc2c(=O)n3cccc(C)c3nc2s1 (centres undefined) | – | · | – | ? | –
O=C(NCc1cccnc1)C1CC(c2ccccc2Cl)=NO1 (centres undefined) | – | – | – | – | –
Cc1cc(/C=N/NC(=O)C(=O)NCc2ccccn2)c(C)n1-c1cccc(Br)c1 | 50µM | – | ? | 50µM | –
O=C(O)c1cccnc1Cl | ? | – | – | ? | –
CCc1ccccc1NS(=O)(=O)c1ccc2c(c1)CCCN2C(=O)C1CCC1 | – | · | – | – | –
CN(C)c1ncnc2ccc(-c3cccnc3)cc12 | · | · | · | –[0.501 µM] | ·
S=C(NCCc1ccccc1)NC1CCC(NC(=S)NCCc2ccccc2)CC1 (centres undefined) | – | – | – | – | –
c1ccc(CCN(Cc2ccccc2)C2CCN(C3CCCC3)CC2)cc1 | 50µM | · | 2.2µM | 50µM | ?
CCOc1cc(N2CCOCC2)c(OCC)cc1NC(=O)COC(=O)c1ccc([N+](=O)[O-])o1 | · | ? | – | · | –
O=C(NC1CCCCC1)N1CCC(n2cnc3ccccc32)CC1 | ? | – | 56µM | 56µM | –
CC1=C(C(=O)O)N2C(=O)C(NC(=O)C(N)c3ccc(O)cc3)C2SC1 (centres undefined) | · | · | · | –[2.33 µM] | ·
CS(=O)(=O)c1ccc2nc(NC(=O)C3CC(=O)N(c4ccc(F)cc4)C3)sc2c1 (centres undefined) | – | · | – | ? | –
O=c1oc(Cc2ccccc2)nc2ccccc12 | – | · | – | – | –
C=CCNC(=O)C1CC(=O)N(c2ccc(OCC(=O)Nc3ccc(Cl)cc3)cc2)C1 (centres undefined) | – | · | 71µM | – | –
COc1ccc(C(=O)/C=C/c2ccc(N3CCCCC3)c([N+](=O)[O-])c2)cc1 | 4µM | ? | 11µM | 10µM | 25µM
Clc1ccccc1Cn1cccc1C1=NC(Cc2ccccc2)CO1 (centres undefined) | · | · | – | – | –
SMILES | BAZ2B inh | L3MBTL1 block | JMJD2A Tudor inh | G9a block | HP1b binding inh
CCCn1nc(C(=O)NNC(=O)CSC(C)C(=O)Nc2cc(C)on2)c2ccccc2c1=O (centres undefined) | – | · | – | 22.4µM | –
CCSc1nnc(NC(=O)c2ccccn2)s1 | 6.3µM | –[11.4 µM] | 8.9µM | ? | –
COc1cc(C(=O)NCc2nnc(SCC(=O)Nc3nccs3)o2)cc(OC)c1OC | 45µM | ? | ? | – | –
N#Cc1nc(-c2ccc(OCc3ccccc3Cl)cc2)oc1NCCCn1ccnc1 | – | · | · | ? | ·
Cc1nc(N2CCCCCC2)c2ccccc2n1 | – | – | – | ? | –
Cn1cccc1CC(=O)N/N=C\c1ccccc1 | – | – | – | – | –
